Compounds without any hit were thinned out: in the full panel of roughly 79,000, 15% have a hit. A number with no mark means an inactive call. Calls of active or inactive are those of the source. Cut-off read from the data, not from the text of the source: active = growth inhibition above about 70%; inactive = the rest.

The results in this text go back to PubChem BioAssay (NCI).

Test [1] can be described thus: NCI Yeast Anticancer Drug Screen. Data for the rad50 strain (AID 155).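 Note: 0% = growth of vehicle-only cultures of the same strain.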 To be noted: S. cerevisiae rad50 strain growth inhibition, stronger effect = higher value. The method, boiled down: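 Relative growth inhibition (compound vs vehicle) was measured in yeast with a defined repair-gene alteration.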
Test [2] can be described thus: NCI Yeast Anticancer Drug Screen. Data for the mec2-1 strain (AID 157). To be noted: S. cerevisiae mec2-1 strain, stronger effect = higher value. The method, boiled down:
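Readout is yeast growth inhibition, normalised to vehicle-treated controls, in the mec2-1 strain exposed to compound.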

Test [3] in a line: NCI Yeast Anticancer Drug Screen. Data for the sgs1 mgt1 strain (AID 161).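 Note: 0% = growth of cultures given vehicle only.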 To be noted: S. cerevisiae sgs1 mgt1 strain, stronger effect = higher value. An outline of the steps:
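Compounds are added to genetically altered yeast, and growth is compared with cultures given vehicle alone to give percent inhibition.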

Test [4] in a line: NCI Yeast Anticancer Drug Screen. Data for the cln2 rad14 strain (AID 165).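 Note: 0% = growth equal to vehicle treated cultures.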 To be noted: S. cerevisiae cln2 rad14 strain, stronger effect = higher value. The method, boiled down:
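Relative to vehicle controls, growth inhibition of compound-treated cln2 rad14 yeast was recorded.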

The nature of test [5]: NCI Yeast Anticancer Drug Screen. Data for the bub3 strain (AID 167). Conditions: S. cerevisiae bub3 mutant strain, stronger effect = higher value. An outline of the steps: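 Screening used yeast with an engineered genetic alteration affecting cell cycle control. Compound-exposed cultures were compared with vehicle cultures, and reduced growth was taken as inhibition.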
Test [6] is described as follows: NCI Yeast Anticancer Drug Screen. Data for the mlh1 rad18 strain (AID 175). To be noted: S. cerevisiae mlh1 rad18 strain growth inhibition, stronger effect = higher value. An outline of the steps: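 Test agents were incubated with a yeast strain of defined genotype (DNA damage repair defect). Inhibition of growth was derived by comparison with vehicle-exposed cultures.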
Setting [7] is: at 5.0 µM (retest, dose inferred, filed as 0.5).
Setting [8] is: at 50.0 µM (retest, dose inferred, filed as 5.0).

Consider `CCCCCCCCCCCC(=O)OC(C)C(=O)NCCCC` (stereo not given), for which the growth inhibition is 0% in test [1] (setting [7]); 21% in test [1] (setting [8]); -18.2% in test [1] (at 50.0 µM); 0% in test [2] (setting [7]); 18% in test [2] (setting [8]); 13.6% in test [2] (at 50.0 µM). Further, the growth inhibition is 2% in test [3] (setting [7]); 68% in test [3] (setting [8]); -2.05% in test [3] (at 50.0 µM); -2% in test [4] (setting [7]); -3% in test [4] (setting [8]); 26.4% in test [4] (at 50.0 µM). Also, the growth inhibition was -1% in test [5] (setting [7]); 9% in test [5] (setting [8]); -5.95% in test [5] (at 50.0 µM); -17% in test [6] (setting [7]); 32% in test [6] (setting [8]); 75.2% (active) in test [6] (at 50.0 µM).

As for `Nc1nc(N)c2cc(Sc3cccc(C(F)(F)F)c3)ccc2n1`, the growth inhibition was 21% in test [1] (setting [7]); 77% (active) in test [1] (setting [8]); 68.5% in test [1] (at 50.0 µM); 18% in test [2] (setting [7]); 75% (active) in test [2] (setting [8]); 53% in test [2] (at 50.0 µM). The growth inhibition in test [3] (setting [7]) was 15%; in test [3] (setting [8]) it was 97% (active); in test [3] (at 50.0 µM), 79.1% (active); in test [4] (setting [7]), 22%; in test [4] (setting [8]), 26%; in test [4] (at 50.0 µM), 87.7% (active). In addition, the growth inhibition in test [5] (setting [7]) was 17%; in test [5] (setting [8]), 74% (active); in test [5] (at 50.0 µM), 23.9%; in test [6] (setting [7]), 22%; in test [6] (setting [8]), 93% (active); in test [6] (at 50.0 µM) it was 88.8% (active).

Turning to `COC1=CC(=O)c2c(O)c3c(c(O)c2C1=O)CC(C)(O)OC3` (stereo not given), the growth inhibition in test [1] (setting [7]) is 87% (active); in test [1] (setting [8]) it was 92% (active); in test [1] (at 50.0 µM) it was 78% (active); in test [2] (setting [7]), 62%; in test [2] (setting [8]) it was 87% (active); in test [2] (at 50.0 µM), 68.8%. Moreover, the growth inhibition in test [3] (setting [7]) was 89% (active); in test [3] (setting [8]), 92% (active); in test [3] (at 50.0 µM), 80.2% (active); in test [4] (setting [7]), 21%; in test [4] (setting [8]) it was 45%; in test [4] (at 50.0 µM), 47.9%. For the same molecule, the growth inhibition in test [5] (setting [7]) was 51%; in test [5] (setting [8]), 73% (active); in test [5] (at 50.0 µM), 74.6% (active); in test [6] (setting [7]) it was 89% (active); in test [6] (setting [8]), 97% (active); in test [6] (at 50.0 µM), 82.7% (active).

On to `CC(C)c1ccc(Nc2n[nH]c(=S)s2)cc1`, for which the growth inhibition in test [1] (setting [7]) is 39%; in test [1] (setting [8]), 82% (active); in test [1] (at 50.0 µM), 86.1% (active); in test [2] (setting [7]), 32%; in test [2] (setting [8]), 79% (active); in test [2] (at 50.0 µM), 83% (active). In addition, the growth inhibition in test [3] (setting [7]) is 35%; in test [3] (setting [8]) it was 68%; in test [3] (at 50.0 µM), 87.8% (active); in test [4] (setting [7]), 22%; in test [4] (setting [8]), 85% (active); in test [4] (at 50.0 µM), 84.6% (active). In addition, the growth inhibition in test [5] (setting [7]) is 33%; in test [5] (setting [8]) it was 94% (active); in test [5] (at 50.0 µM) it was 87.5% (active); in test [6] (setting [7]), 41%; in test [6] (setting [8]), 82% (active); in test [6] (at 50.0 µM) it was 84.1% (active).

In the case of `CCCCCCCCCCCC[n+]1ccc2ccccc2c1`, the growth inhibition is 97% (active) in test [1] (setting [7]); 99% (active) in test [1] (setting [8]); 99.6% (active) in test [1] (at 50.0 µM); 99% (active) in test [2] (setting [7]); 100% (active) in test [2] (setting [8]); 99.7% (active) in test [2] (at 50.0 µM). Further, the growth inhibition in test [3] (setting [7]) was 98% (active); in test [3] (setting [8]) it was 99% (active); in test [3] (at 50.0 µM), 99.2% (active); in test [4] (setting [7]) it was 98% (active); in test [4] (setting [8]), 100% (active); in test [4] (at 50.0 µM), 98.1% (active). In addition, the growth inhibition in test [5] (setting [7]) was 99% (active); in test [5] (setting [8]), 99% (active); in test [5] (at 50.0 µM), 99.5% (active); in test [6] (setting [7]), 98% (active); in test [6] (setting [8]), 100% (active); in test [6] (at 50.0 µM), 99.5% (active).

`N=C(N)Sc1cccc[n+]1[O-]`: the growth inhibition in test [1] (setting [7]) was 99% (active); in test [1] (setting [8]) it was 99% (active); in test [1] (at 50.0 µM), 98.8% (active); in test [2] (setting [7]) it was 99% (active); in test [2] (setting [8]), 99% (active); in test [2] (at 50.0 µM), 98.9% (active). Besides, the growth inhibition in test [3] (setting [7]) is 100% (active); in test [3] (setting [8]), 99% (active); in test [3] (at 50.0 µM), 98.2% (active); in test [4] (setting [7]) it was 98% (active); in test [4] (setting [8]), 98% (active); in test [4] (at 50.0 µM), 97.4% (active). The growth inhibition in test [5] (setting [7]) is 100% (active); in test [5] (setting [8]), 99% (active); in test [5] (at 50.0 µM), 99% (active); in test [6] (setting [7]) it was 99% (active); in test [6] (setting [8]), 99% (active); in test [6] (at 50.0 µM), 98.2% (active).

Turning to `CCN(CC)CC(O)CNc1ccc(NCC2CO2)c2c1C(=O)c1ccccc1C2=O` (stereo not given), the growth inhibition in test [1] (setting [7]) is 71% (active); in test [1] (setting [8]), 76% (active); in test [1] (at 50.0 µM), 34.1%; in test [2] (setting [7]), 23%; in test [2] (setting [8]), 79% (active); in test [2] (at 50.0 µM) it was 25.6%. Further, the growth inhibition in test [3] (setting [7]) is 76% (active); in test [3] (setting [8]), 84% (active); in test [3] (at 50.0 µM) it was 48.8%; in test [4] (setting [7]), 49%; in test [4] (setting [8]), 83% (active); in test [4] (at 50.0 µM) it was 56%. Moreover, the growth inhibition in test [5] (setting [7]) was 43%; in test [5] (setting [8]) it was 59%; in test [5] (at 50.0 µM) it was -36%; in test [6] (setting [7]) it was 52%; in test [6] (setting [8]), 74% (active); in test [6] (at 50.0 µM) it was 59%.

As for `CN(C)c1ccc(C(C#N)(c2ccccc2)c2ccc(N(C)C)cc2)cc1`, the growth inhibition was 35% in test [1] (setting [7]); 87% (active) in test [1] (setting [8]); 39.3% in test [1] (at 50.0 µM); 14% in test [2] (setting [7]); 92% (active) in test [2] (setting [8]); 96.2% (active) in test [2] (at 50.0 µM). Further, the growth inhibition was 48% in test [3] (setting [7]); 93% (active) in test [3] (setting [8]); 94.2% (active) in test [3] (at 50.0 µM); 1% in test [4] (setting [7]); 89% (active) in test [4] (setting [8]); 59.8% in test [4] (at 50.0 µM). For the same molecule, the growth inhibition in test [5] (setting [7]) is 80% (active); in test [5] (setting [8]), 91% (active); in test [5] (at 50.0 µM), 97.5% (active); in test [6] (setting [7]), 16%; in test [6] (setting [8]), 86% (active); in test [6] (at 50.0 µM) it was 43.5%.

Consider `CCCCOS(=O)(=O)c1ccccc1`, for which the growth inhibition in test [1] (setting [7]) was 7%; in test [1] (setting [8]) it was -25%; in test [1] (at 50.0 µM), -6%; in test [2] (setting [7]), 10%; in test [2] (setting [8]), 1%; in test [2] (at 50.0 µM), -2.6%. Moreover, the growth inhibition in test [3] (setting [7]) was 0%; in test [3] (setting [8]), 1%; in test [3] (at 50.0 µM), 8.95%; in test [4] (setting [7]), 5%; in test [4] (setting [8]), 0%; in test [4] (at 50.0 µM), -23.1%. Also, the growth inhibition in test [5] (setting [7]) was -23%; in test [5] (setting [8]) it was -6%; in test [5] (at 50.0 µM) it was 0.8%; in test [6] (setting [7]), 3%; in test [6] (setting [8]) it was 1%; in test [6] (at 50.0 µM), 14.2%.

Consider `CCCCCCCCCCCCCCCCSC(=NCC)NCC`, for which the growth inhibition is 99% (active) in test [1] (setting [7]); 99% (active) in test [1] (setting [8]); 99.3% (active) in test [1] (at 50.0 µM); 67% in test [2] (setting [7]); 99% (active) in test [2] (setting [8]); 99.7% (active) in test [2] (at 50.0 µM). Also, the growth inhibition was 98% (active) in test [3] (setting [7]); 100% (active) in test [3] (setting [8]); 99.6% (active) in test [3] (at 50.0 µM); 23% in test [4] (setting [7]); 99% (active) in test [4] (setting [8]); 98.3% (active) in test [4] (at 50.0 µM). Besides, the growth inhibition is 81% (active) in test [5] (setting [7]); 99% (active) in test [5] (setting [8]); 99.5% (active) in test [5] (at 50.0 µM); 98% (active) in test [6] (setting [7]); 99% (active) in test [6] (setting [8]); 99.3% (active) in test [6] (at 50.0 µM).
